# Unmarked numbers belong to inactive results. For some assays here: Results with a measured potency or affinity are listed apart. Active and inactive are the calls of the source. Unless noted, how the calls were made is not given here.
# Columns and labels:
# [1] = antimalarial activity against Dd2 strain (AID 2302;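 active means growth inhibition above 50% at the single 2 µM test dose, taken to imply half-maximal potency below 2 µM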;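 further: 0% = DMSO untreated growth and 100% = chloroquine plus artemisinin killed control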); settings: P. falciparum Dd2 in RBCs, LDH growth readout, 72 h; at 2 µM; hits give high values
# [2] = human hepatoma cell viability loss – ATP luminescence, cytotoxicity control for P. falciparum antimalarial project, primary screen (AID 2303;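 active means inhibition above 50%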;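 further: 0% = DMSO wells and 100% = digitonin-killed cells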); settings: HepG2 viability, 24-48 h, at 10 µM, hits give high values
# [3] = target: L-lactate dehydrogenase (Plasmodium falciparum (isolate CDC / Honduras)) (UniProt Q27743); experiment: PfLDH activity inhibition – cell lysate, 3D7 strain, counter-screen for P. falciparum growth inhibition project (AID 2304);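 further: 0% = vehicle and 100% = reference inhibitor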; settings: P. falciparum 3D7 crude extract, LDH APAD/NBT absorbance; at 2 µM; hits give high values
# [4] = inhibition of 3D7 malaria parasite growth – strain 3D7 (AID 2306);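 further: 0% = DMSO wells and 100% = chloroquine plus artemisinin control wells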; settings: P. falciparum 3D7 erythrocytic growth, LDH absorbance, 72 h; at 2 µM; hits give high values
# [5] = target: Calcium-dependent protein kinase 1 (Plasmodium falciparum (isolate 3D7)) (UniProt P62344); experiment: PfCDPK1 kinase inhibitors, biochemical, TCAMS library (AID 1159585; cut-off not given, nearly all actives have IC50 up to about 0.98 µM;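 further: inhibitors leave more ATP so luminescence rises with inhibition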); settings: recombinant PfCDPK1, Kinase-Glo ATP depletion luminescence
# [6] = target: Plasmodium falciparum protein kinase 6 (PK6, PF3D7_1337100) (UniProt Q8IDW1); experiment: PfPK6 kinase inhibitors, biochemical, TCAMS library (AID 1159586); settings: recombinant PfPK6, Kinase-Glo ATP depletion luminescence
# [7] = target: Protein kinase 7 (PK7), Plasmodium falciparum 3D7 (PF3D7_0213400) (UniProt Q7YTF7); experiment: inhibition of Plasmodium PK7 catalytic activity – biochemical, TCAMS antimalarial set, Kinase-Glo luminescence (AID 1159587); settings: recombinant PfPK7, Kinase-Glo ATP depletion luminescence
# [8] = target: Calcium-dependent protein kinase 4 (Plasmodium falciparum (isolate 3D7)) (UniProt Q8IBS5); experiment: PfCDPK4 kinase inhibitors, biochemical, TCAMS library (AID 1159588; cut-off not given, nearly all actives have IC50 up to about 0.91 µM); settings: recombinant PfCDPK4, Kinase-Glo ATP depletion luminescence
# Calcium-dependent protein kinase 4 (Plasmodium falciparum (isolate 3D7)), sequence (Q8IBS5 whole entry, looked up): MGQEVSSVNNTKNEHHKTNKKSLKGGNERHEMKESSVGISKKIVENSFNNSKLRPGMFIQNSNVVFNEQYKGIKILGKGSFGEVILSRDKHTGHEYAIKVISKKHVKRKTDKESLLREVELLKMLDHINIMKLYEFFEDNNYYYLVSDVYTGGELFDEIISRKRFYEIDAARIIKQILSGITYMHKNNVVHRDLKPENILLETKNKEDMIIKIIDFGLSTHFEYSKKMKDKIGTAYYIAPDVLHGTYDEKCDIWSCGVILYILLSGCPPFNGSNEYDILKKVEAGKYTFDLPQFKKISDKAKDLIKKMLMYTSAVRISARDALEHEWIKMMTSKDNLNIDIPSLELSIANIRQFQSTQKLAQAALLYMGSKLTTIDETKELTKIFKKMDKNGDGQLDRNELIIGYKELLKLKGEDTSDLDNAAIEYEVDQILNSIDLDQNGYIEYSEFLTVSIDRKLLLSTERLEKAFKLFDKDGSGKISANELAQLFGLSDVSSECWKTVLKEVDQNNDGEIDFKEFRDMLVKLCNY
# Protein kinase 7 (PK7), Plasmodium falciparum 3D7 (PF3D7_0213400), sequence (Q7YTF7 1-343): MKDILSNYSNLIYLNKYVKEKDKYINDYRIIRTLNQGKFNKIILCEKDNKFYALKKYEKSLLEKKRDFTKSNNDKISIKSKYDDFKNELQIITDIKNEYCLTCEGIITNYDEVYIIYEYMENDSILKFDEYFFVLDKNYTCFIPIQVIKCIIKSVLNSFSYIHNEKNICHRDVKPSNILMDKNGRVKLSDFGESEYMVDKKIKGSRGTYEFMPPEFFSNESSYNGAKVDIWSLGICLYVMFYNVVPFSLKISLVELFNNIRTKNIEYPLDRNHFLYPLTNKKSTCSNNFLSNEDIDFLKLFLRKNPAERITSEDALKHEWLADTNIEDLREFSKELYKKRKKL
# Calcium-dependent protein kinase 1 (Plasmodium falciparum (isolate 3D7)), sequence (P62344 whole entry, looked up): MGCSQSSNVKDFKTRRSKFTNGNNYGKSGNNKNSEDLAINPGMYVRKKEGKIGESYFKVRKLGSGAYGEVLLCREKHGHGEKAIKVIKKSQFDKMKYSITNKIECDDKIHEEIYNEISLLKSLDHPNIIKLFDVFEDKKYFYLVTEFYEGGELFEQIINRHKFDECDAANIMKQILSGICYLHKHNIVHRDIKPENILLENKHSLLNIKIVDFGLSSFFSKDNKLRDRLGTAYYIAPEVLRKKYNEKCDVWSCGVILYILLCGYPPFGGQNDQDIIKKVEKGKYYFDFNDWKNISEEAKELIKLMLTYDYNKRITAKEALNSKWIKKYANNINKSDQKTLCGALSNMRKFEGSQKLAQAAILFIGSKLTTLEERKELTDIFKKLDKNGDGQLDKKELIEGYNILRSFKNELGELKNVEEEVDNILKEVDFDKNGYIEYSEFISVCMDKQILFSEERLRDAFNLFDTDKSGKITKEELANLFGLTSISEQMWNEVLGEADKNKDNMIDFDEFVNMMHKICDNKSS
# L-lactate dehydrogenase (Plasmodium falciparum (isolate CDC / Honduras)), sequence (Q27743 whole entry, looked up): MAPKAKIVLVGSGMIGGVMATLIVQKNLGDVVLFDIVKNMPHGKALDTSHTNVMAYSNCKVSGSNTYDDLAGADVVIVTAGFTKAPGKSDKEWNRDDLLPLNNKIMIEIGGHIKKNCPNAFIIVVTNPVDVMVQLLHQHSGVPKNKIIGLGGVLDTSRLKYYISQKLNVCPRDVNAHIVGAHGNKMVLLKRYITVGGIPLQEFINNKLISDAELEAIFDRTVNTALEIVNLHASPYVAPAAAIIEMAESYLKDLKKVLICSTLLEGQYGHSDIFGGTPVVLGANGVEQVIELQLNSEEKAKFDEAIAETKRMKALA
# Plasmodium falciparum protein kinase 6 (PK6, PF3D7_1337100), sequence (Q8IDW1 1-305): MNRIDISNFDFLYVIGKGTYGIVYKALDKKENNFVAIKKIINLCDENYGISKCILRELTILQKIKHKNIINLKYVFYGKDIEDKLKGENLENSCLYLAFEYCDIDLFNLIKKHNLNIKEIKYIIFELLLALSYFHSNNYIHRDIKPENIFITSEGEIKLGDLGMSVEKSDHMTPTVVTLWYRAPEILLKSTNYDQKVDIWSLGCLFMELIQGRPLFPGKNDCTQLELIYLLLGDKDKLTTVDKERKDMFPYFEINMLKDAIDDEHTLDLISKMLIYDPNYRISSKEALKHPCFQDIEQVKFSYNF
Structure (SMILES),growth inhibition [1],inhibition [2],inhibition [3],growth inhibition [4],outcome [5],outcome [6],outcome [7],outcome [8]
CN(C)CCOc1cccc(NC(=O)Nc2ccc(-c3ccccc3)cc2)c1,16%,11%,-1%,90% (active),inactive,inactive,inactive,inactive
CO/C(=C\C=C\c1cc2cc(Cl)c(Cl)cc2[nH]1)C(=O)NCCCN1CCN(c2cccc(CCO)c2)CC1,32%,61% (active),-1%,101% (active),inactive,inactive,inactive,inactive
CCc1ccc(CN2CCC(CN(c3ccc(N4CCOCC4)c(F)c3)S(=O)(=O)c3ccc(C(C)(C)CC)cc3)CC2)cc1,94% (active),26%,-5%,93% (active),inactive,inactive,inactive,inactive
O=C1C=Cc2ccccc2/C1=C/c1sc(=NCc2ccccc2)n(Cc2ccccc2)c1O,98% (active),0%,-7%,98% (active),inactive,inactive,inactive,inactive
O=C(Nc1ccnc2ccccc12)NC1CCN(Cc2ccccc2)CC1,43%,18%,5%,96% (active),inactive,inactive,inactive,inactive
Nc1ccc2[nH]cc(C3CCN(CC4CCC(NC(=O)/C=C/c5ccccc5Cl)CC4)CC3)c2n1 (stereo not given),45%,7%,-3%,100% (active),inactive,inactive,inactive,inactive
CCc1c(CCNCCCCCCNCCc2ccc(Br)cc2)ccc(OC)c1OC,14%,100% (active),0%,99% (active),inactive,inactive,inactive,inactive
CCN1C(=O)N(CCC(C)C)C2(CCN(Cc3ccc(OC)cc3O)CC2)C1=O,77% (active),13%,4%,89% (active),inactive,inactive,inactive,inactive
Cc1sc(CNCCCNc2cc(=O)c3ccccc3[nH]2)c(I)c1C,48%,-10%,-4%,94% (active),inactive,inactive,inactive,inactive
COc1ccc(-c2cccc(NC(=O)c3cccc(Cl)c3)c2)cc1CN1CCN(C)CC1,48%,27%,1%,101% (active),inactive,inactive,inactive,inactive
O=c1[nH]c(NCCCNCc2cc3c(Cl)cc(Cl)cc3[nH]2)nc2ccsc12,11%,62% (active),0%,96% (active),inactive,inactive,inactive,inactive
CCOC(=O)c1ccc(NC(=O)Nc2cccc(-c3ccc(-c4nc5ccccc5[nH]4)cc3)c2)cc1,86% (active),54% (active),-2%,100% (active),inactive,inactive,inactive,inactive
Clc1ccc(Cl)c2[nH]c(CNCCCNc3nc4ccccc4[nH]3)cc12,39%,88% (active),-6%,100% (active),inactive,inactive,inactive,inactive
O=C(COc1ccccc1Cl)N1CCc2cc3nccc(N4CCN5CCC[C@H]5C4)c3cc21,99% (active),4%,-1%,91% (active),inactive,inactive,inactive,inactive
CN1CCCC1CCNC(=O)[C@H](CC1CCCCC1)NC(=O)c1ccc(O)c(-c2ccc(Cl)c(Cl)c2)c1 (stereo not given in full),35%,0%,3%,98% (active),inactive,inactive,inactive,inactive
COc1ccc2nccc(N3CCC(NCCNCc4cc5c(cn4)OCCO5)C3)c2n1 (stereo not given),3%,8%,-3%,99% (active),inactive,inactive,inactive,inactive
Cc1cc(N[C@@H](Cc2ccccc2)C(=O)NCCOc2ccccc2)nc(Nc2ccccc2)n1,63% (active),2%,-2%,100% (active),inactive,inactive,inactive,inactive
CCn1c(-c2nonc2N)nc2cnc(Oc3cccc(NC(=O)c4ccc(OCCN(C(C)C)C(C)C)cc4)c3)cc21,10%,63% (active),-6%,97% (active),inactive,inactive,inactive,inactive
Cc1nc(N)nc(N)c1CCCOc1cccc(Cl)c1,-1%,16%,-4%,96% (active),inactive,inactive,inactive,inactive
COc1ccc(NC(=O)[C@H](Cc2ccccc2)Nc2nc(NCCN3CCCC3)ncc2C)cc1,9%,26%,1%,89% (active),inactive,inactive,inactive,inactive

Structure (SMILES),growth inhibition [1],inhibition [2],inhibition [3],growth inhibition [4],outcome [5],outcome [6],outcome [7],outcome [8]
Cc1nnsc1C(=O)Nc1cccc(-c2ccc(-c3nc4ccccc4[nH]3)s2)c1,13%,55% (active),-3%,89% (active),inactive,inactive,inactive,inactive
CCCCC(CC)CN1C(=O)C(c2ccccc2)(c2ccccc2)N=C1N (stereo not given),98% (active),32%,4%,94% (active),inactive,inactive,inactive,inactive
Cc1cc(-c2cccc(CNC3CCN(C)CC3)c2)ccc1S(=O)(=O)NCCN1CCCC1,0%,18%,0%,100% (active),inactive,inactive,inactive,inactive
Cc1cnccc1/C=C/c1cccc(OCCN2CCc3ccc(S(C)(=O)=O)cc3CC2)c1,80% (active),9%,-4%,93% (active),inactive,inactive,inactive,inactive
CS(=O)(=O)CCNc1cc(N2CCc3ncnc(Nc4ccc(OCc5cccc(F)c5)c(Cl)c4)c3C2)ncn1,50% (active),-17%,5%,96% (active),inactive,inactive,inactive,inactive
COc1ccc(-c2cccc(NC(=O)c3ccc(Cl)cc3)c2)cc1CNC(C)C,44%,53% (active),-4%,101% (active),inactive,inactive,inactive,inactive
Cc1ccc(/C=C/C(=O)NCCCCCN2CCC(c3c[nH]c4ccccc34)CC2)cc1,7%,36%,0%,86% (active),inactive,inactive,inactive,inactive
CCOC(=O)c1ccc(-c2cnoc2-c2cc(CC)c(OC)cc2O)o1,97% (active),12%,1%,101% (active),inactive,inactive,inactive,inactive
O=C(Nc1cc(F)cc(F)c1)NC1CCN(CCCCCNC(=O)[C@@H]2C[C@H]2c2ccc(Cl)c(Cl)c2)CC1,6%,49%,6%,102% (active),inactive,inactive,inactive,inactive
CC(=O)NCCNc1nccc(N2CCc3ncnc(Nc4ccc(OCc5cccc(F)c5)c(Cl)c4)c3C2)n1,100% (active),10%,5%,100% (active),inactive,inactive,inactive,inactive
Cc1cc(-c2cccc(CNCc3ccccc3)c2)ccc1S(=O)(=O)NCCN1CCCC1,58% (active),40%,1%,98% (active),inactive,inactive,inactive,inactive
CN1c2ccc([N+](=O)[O-])cc2C(C)(C)C12C=Cc1cc(Br)cc([N+](=O)[O-])c1O2 (stereo not given),99% (active),-8%,1%,101% (active),inactive,inactive,inactive,inactive
Cc1c(C(=O)N2CCc3cc4nccc(N5CCN6CCC[C@H]6C5)c4cc32)cnn1-c1ccc(C#N)cc1,27%,0%,-3%,90% (active),inactive,inactive,inactive,inactive
O=C(NCCCc1ccccc1)c1csc(C2CCCN(C(=O)c3ccc(O)c(-c4cccc5ccccc45)c3)C2)n1 (stereo not given),98% (active),3%,-1%,97% (active),inactive,inactive,inactive,inactive
CC(C)N1CCCN(C(=O)C2CCN(c3ccc(C(=O)N4CCCC4)cn3)CC2)CC1,12%,41%,1%,86% (active),inactive,inactive,inactive,inactive
Cc1ccc(CON2C(N)=NC(N)=NC23CCCCC3)c2ccccc12,56% (active),57% (active),-8%,98% (active),inactive,inactive,inactive,inactive
COc1cc(NC(=O)c2sc(-c3ccc(Cl)cc3)cc2NC(=O)CN2CCCC2)ccc1OCCN1CCCC1,79% (active),29%,3%,86% (active),inactive,inactive,inactive,inactive
CCCN1CCN(CCCNc2c3ccccc3nc3ccccc23)CC1,-1%,36%,-7%,99% (active),inactive,inactive,inactive,inactive
O=C(/C=C/C=C/c1ccccc1)NCCCCCN1CCC(c2c[nH]c3ccccc23)CC1,7%,28%,4%,85% (active),inactive,inactive,inactive,inactive
CN(C)CCOc1ccc(-c2cc(-c3ccncc3)c(-c3ccc(Cl)c(O)c3)o2)cc1,93% (active),0%,-5%,99% (active),inactive,inactive,inactive,inactive
